Most compounds without a hit are left out; they make up all but 19% or so of the library.
HT1080 IDH1KD tx – qHTS for induction of synthetic lethality in tumor cells producing 2HG: qHTS for the HT-1080-IDH1KD cell line | HT-1080 IDH1 knockdown viability, ATP luminescence, 48 h | Potency, µM (top dose mostly 46.1 µM), most hits filed as cytotoxic | 2% of 360,000 active
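Cytotoxicity counter-line: IDH1KD HT-1080, 48 h, CellTiter-Glo. Curves classed by r2, magnitude and activity.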
TDP1 cell noCPT – qHTS for Inhibitors of human tyrosyl-DNA phosphodiesterase 1 (TDP1): qHTS in cells in absence of CPT; DT40 Tdp1-/- hTDP1 cells, no CPT, ATP luminescence, 48 h; Potency, µM (highest dose often 46.2 µM), most hits filed as inhibitors; 15% of 420,000 active; AID 686978, 2013; also: nearly all actives have a fitted effect of over 55% in size
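Luminescent ATP content (CellTiter-Glo) served as the growth readout. Knockout chicken DT40 cells expressing human TDP1 were exposed to compounds without camptothecin for a minimum 48 hr at 37 °C.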
DT40 TDP1 CPT – qHTS for Inhibitors of human tyrosyl-DNA phosphodiesterase 1 (TDP1): qHTS in cells in presence of CPT; chicken DT40 Tdp1-/-;hTDP1 cells + 20 nM CPT, ATP luminescence, 48 h; Potency, µM (series often up to 46.2 µM), usual class: inhibitors; 12% of 420,000 active; also: nearly all actives have a fitted effect of over 55% in size
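Chicken DT40 Tdp1-/- cells complemented with human TDP1, 400 cells/well, exposed to compounds plus 20 nM camptothecin for at least 48 h at 37 C; viability read as ATP content by CellTiter-Glo luminescence.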
KB-3-1 tox – qHTS assay for MDR1-selective chemotherapeutics: Primary screen using the parental adenocarcinoma cell KB-3-1; AID 1347075, 2019; KB-3-1 viability, CellTiter-Glo ATP luminescence, 72 h; 1.4% of 400,000 active; Potency, µM (doses to about 46.1 µM), most hits filed as cytotoxic; also: nearly all actives have a fitted effect of over 60% in size
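Parental KB-3-1 adenocarcinoma cells in phenol-red-free DMEM with 10% FBS were pin-treated with compounds at several concentrations, incubated 72 h at 37 °C, and viability read by CellTiter-Glo luminescence; concentration-effect curves were fitted after normalization.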
HT1080-NT tox – qHTS for induction of synthetic lethality in tumor cells producing 2HG: qHTS for the HT-1080-NT fibrosarcoma cell line; HT-1080-NT fibrosarcoma viability, CellTiter-Glo ATP luminescence, 48 h; Potency, µM (top dose mostly 46.1 µM), actives largely listed as cytotoxic; 1.6% of 360,000 active; AID 686970, 2013;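 also: NT is the 2HG producing partner of a matched IDH1 knockdown line; nearly all actives have a fitted effect of over 55% in size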
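HT-1080-NT; 750 cells/well; 5% FBS RPMI; 48 h compound, 37 degrees C; CellTiter-Glo luminescence; curve fitting and curve-class assignment.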
KB-V1 MDR tox – qHTS assay for MDR1-selective chemotherapeutics: Primary screen using the drug-selected MDR subline cells KB-V1. Potency, µM (top dose mostly 46.1 µM), actives largely listed as cytotoxic. KB-V1 MDR cells viability, CellTiter-Glo, 72 h. 3.4% of 400,000 active; also: nearly all actives have a fitted effect of over 60% in size
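KB-V1, DMEM (no phenol red) + 10% FBS; cpd pin-transferred, titration series; 72 h, 37 degrees C; CellTiter-Glo, luminescence. Data normalized, curve-fit.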
Hits are given with their value; 0 = inactive; ? = inconclusive; - = not tested or not shown. Calls follow the shape of the dose curve; as a rule, active = well fitted curve in the direction sought with a large enough effect; inconclusive = small, poorly fitted or top-dose-only effect, or another doubt; inactive = no such curve, though single readings can be large; an effect the other way counts as inactive or inconclusive.

SMILES | HT1080 IDH1KD tx | TDP1 cell noCPT | DT40 TDP1 CPT | KB-3-1 tox | HT1080-NT tox | KB-V1 MDR tox
COc1ccc(NC(=O)CSc2c(C)nn(-c3nnc(C)c(=O)[nH]3)c2C)cc1 | 0 | 0 | 0 | 0 | 0 | 0
COc1ccc(N(CC(=O)Nc2ccc3c(c2)OCO3)S(=O)(=O)c2ccc(F)cc2)cc1 | 0 | ? | ? | 0 | 0 | ?
O=C(C1=C[C@@H](c2ccc(C(F)(F)F)cc2)C[C@@H](OCc2ccc(CO)cc2)O1)N1CCN(Cc2ccc3c(c2)OCO3)CC1 | ? | 20.6µM | 20.6µM | 0 | 0 | ?
CS(=O)(=O)c1ccc(C(=O)Nc2nc(-c3ccco3)c(-c3ccco3)s2)cc1 | 0 | 21µM | ? | 0 | 0 | ?
C[C@@H]1CCCCO[C@@H](CN(C)C(=O)Nc2ccccc2)[C@@H](C)CN([C@H](C)CO)C(=O)c2cc(N(C)C)ccc2O1 | 0 | ? | 0 | 0 | 0 | 0
COc1ccc(N(CC(=O)Nc2cccc(N(C)S(C)(=O)=O)c2)S(=O)(=O)c2ccccc2)cc1Cl | 0 | 20.6µM | 10.3µM | ? | 0 | ?
CCN(CC)C(=O)Cn1cnc2sc(C)c(S(=O)(=O)N3CCC(C)CC3)c2c1=O | 0 | 0 | 0 | 0 | 0 | ?
CN(C1CCCCC1)S(=O)(=O)c1ccc2c(c1)CCC(=O)N2 | 0 | 0 | 0 | 0 | 0 | ?
Cc1ccc(S(=O)(=O)c2nc(S(C)(=O)=O)sc2N2CCC3(CC2)OCCO3)cc1 | 0 | ? | 0 | 0 | 0 | 0
O=C(Nc1nc2ccccc2[nH]1)c1ccc(Br)o1 | ? | 14.6µM | ? | 0 | ? | ?
CC1=CC(C)(C)Nc2ccc(OC(=O)C(C)N3C(=O)c4ccccc4C3=O)cc21 (centres undefined) | 18.4µM | 2.59µM | 2.06µM | ? | 20.6µM | ?
O=C(COc1ncnc2ccc(Br)cc12)NCc1ccco1 | ? | 0 | ? | 0 | ? | 0
COc1ccc(C2CC(c3ccccc3)=NN2S(=O)(=O)c2ccccc2)cc1 (centres undefined) | 0 | 4.6µM | 7.3µM | 0 | 0 | 0
Cc1cc(N/N=C/c2ccncc2)nc2ccccc12 | 0 | ? | 0 | ? | 0 | 6.5µM
Cc1ccc(S(=O)(=O)N(C)C)cc1NC(=O)CN1CCN(Cc2ccccc2)CC1 | 0 | 0 | 0 | 0 | 0 | ?
O=C(/C=C/c1ccccc1)Nc1ncn[nH]1 | 7.9µM | 10µM | 7.3µM | 0 | 11µM | 0
COc1ccc(-c2cc(C(F)(F)F)nc(SCC(=O)NC(C)c3ccccc3)n2)cc1 (centres undefined) | - | 14.6µM | ? | 0 | - | 0
CC1CCCN(C(=O)C(=O)c2cn(CC(=O)N3CCCCCC3)c3ccccc23)C1 (centres undefined) | 0 | 0 | ? | 0 | 0 | 0
O=C(NCCO)/C(=C\c1ccco1)NC(=O)c1cccs1 | 0 | 0 | 0 | 0 | 0 | 0
Cc1onc(-c2ccccc2Cl)c1C(=O)Nc1nnc(C2CCCCC2)s1 | - | ? | ? | 0 | - | 0
O=C(NN=Cc1cccc([N+](=O)[O-])c1)c1cc(-c2cccnc2)nc2ccccc12 | 0 | ? | ? | 0 | 0 | 0
O=C(Nc1cccnc1)c1cnn2c(C(F)F)cc(C3CC3)nc12 | 0 | 5.2µM | 15µM | 0 | 0 | 0
N#CC1=C(SCc2ccccc2)NC(=O)CC1c1ccco1 (centres undefined) | 0 | 0 | 0 | 0 | 0 | 0
CCC(c1nnc(SCC(=O)Nc2c(F)cccc2F)n1Cc1ccccc1)N(C)C (centres undefined) | 0 | 0 | 0 | 0 | 0 | 0
COc1ccc(N(CC(=O)Nc2ccc3c(c2)OCCO3)S(=O)(=O)c2cccc(C)c2)cc1 | 0 | ? | 26µM | 0 | 0 | ?
O=C(NC1CC1)c1nc(Cn2cc([N+](=O)[O-])cn2)no1 | 0 | 0 | 0 | 0 | 0 | 0
